# M1 ag: activates human CHRM1 receptor; CHO-K1 hM1, Fluo-8 calcium fluorescence, agonist mode; 0% DMSO, 100% acetylcholine EC100; activation, % at 3 µM; hit rate 0.33% among 360,000; P11229;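 active = activation above the run's mean compound activation plus 3 SD, cut at about 16% in these data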;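 note: peak over basal fluorescence ratio within a 140 s kinetic read after compound addition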
# Target sequence (P11229 whole entry, looked up): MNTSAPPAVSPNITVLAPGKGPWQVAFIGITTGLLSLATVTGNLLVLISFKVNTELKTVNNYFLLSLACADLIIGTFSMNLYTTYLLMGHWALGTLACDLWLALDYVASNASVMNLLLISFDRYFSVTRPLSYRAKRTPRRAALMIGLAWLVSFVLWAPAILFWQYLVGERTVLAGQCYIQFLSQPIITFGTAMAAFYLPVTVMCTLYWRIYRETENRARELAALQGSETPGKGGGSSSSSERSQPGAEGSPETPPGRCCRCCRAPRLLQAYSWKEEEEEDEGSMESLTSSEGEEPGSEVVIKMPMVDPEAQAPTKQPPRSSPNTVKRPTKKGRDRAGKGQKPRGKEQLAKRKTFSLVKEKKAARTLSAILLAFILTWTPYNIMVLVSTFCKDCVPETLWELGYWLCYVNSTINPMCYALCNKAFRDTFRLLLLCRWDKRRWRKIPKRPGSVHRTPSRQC
# SKN-1 block: blocks SKN-1 activity in C. elegans. AID 624304. inhibition, % at 21.8 µM. C. elegans VP596 Pgst-4::GFP/RFP ratio, acrylamide-induced, 24 h. hit rate 0.49% among 360,000;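 active = interference check ratio from 0.5 to 1.5 plus GFP to RFP signal ratio inhibition reaching or exceeding a fixed threshold, cut at about 30% in these data, passing the limit was not always enough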
# Myeloid diff MLP: myeloid differentiation induction; calls only at 10 µM; AID 624256; ER-HoxA9 myeloid progenitors, lysozyme-GFP differentiation, flow cytometry; hit rate 1% among 360,000;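 active = normalized GFP-positive differentiation at or above the plate's own cutoff, the solvent-only control mean plus 3 SD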;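 note: cells exposed to compound for four days before flow analysis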
# M1 antag: antagonists of human M1 muscarinic receptor | CHO-K1 hM1, Fluo-8 calcium fluorescence, ACh EC80 antagonist | AID 588852 | hit rate 1.3% among 360,000 | inhibition, % at 3 µM | P11229;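 active = percent inhibition above its own plate's cutoff, namely the mean of that plate's compound wells plus 3 SD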;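 note: peak over basal fluorescence ratio during 140 s after agonist addition; 0% = ACh EC80 plus DMSO and 100% = DMSO alone without agonist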
# ATG4B inh: ATG4B (human) cysteine protease inhibition. ATG4B cleavage of LC3-PLA2, NBD-HPC fluorescence, 1 h. Q9Y4P1. inhibition, % at 8.33 µM. hit rate 0.51% among 340,000. AID 504462; in the data active = inhibition above about 40%
# M1 PAM: positive allosteric modulators of human M1 muscarinic receptor. AID 588819. activation, % at 3 µM. CHO-K1 hM1, Fluo-8 calcium fluorescence, ACh EC20; 0% = ACh EC20, 100% = maximal ACh. P11229. hit rate 0.088% among 360,000; in the data active = activation above about 19%, passing the limit was not always enough
# Myeloid diff: myeloid differentiation induction. hit rate 2% among 2,300. calls only. ER-HoxA9 myeloid progenitors, GFP/Mac1 double-positive flow. AID 651706. shares compounds with Myeloid diff MLP;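 active = share of green or green-and-red cells above 9 and 9% in run 1 or 4 and 3% in run 2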
# GFP autofluor: flagged as fluorescent in myeloid differentiation counter-screen; AID 651707; hit rate 7.4% among 2,300; ER-HoxA9 myeloid progenitors, no estrogen, GFP autofluorescence flow cytometry; vehicle wells 0%, positive control 100%; fluorescence response, % (concentration not given with the values); shares compounds with Myeloid diff MLP;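 active = over 5% cells positive for green fluorescent reporter, or over 2% positive for both it and APC stain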;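 note: range taken on the double positive population between DMSO and positive control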
# Numbers without * were called inactive; i = inactive; ? = inconclusive; . = no result given; + = active, no number. Most compounds without a hit are left out; they make up all but 3.5% or so of the library.
SMILES,M1 ag,SKN-1 block,Myeloid diff MLP,M1 antag,ATG4B inh,M1 PAM,Myeloid diff,GFP autofluor
O=C(CNS(=O)(=O)c1ccccc1)Nc1cccc([N+](=O)[O-])c1,-5,13,+,-3,-2,6,i,1
Cc1ccc(C(=O)COC(=O)[C@@H](NC(=O)c2ccco2)C(C)C)s1,3,-3,+,-2,0,14,i,0
Cc1onc(-c2ccccc2Cl)c1C(=O)N1C=CC(C(F)(F)Cl)=NCC1,-3,-2,+,-8,-11,7,i,0
CC(/C=N/NC(=O)c1cccnc1)=C\c1ccco1,2,8,i,-17,5,9,i,0
COc1ccc(-c2cc(=O)oc3c(C)c(OCC(=O)N(C)C)ccc23)cc1,-3,-4,+,-11,-6,3,i,0
COc1cc2ccccc2cc1C(=O)N1CC(C)CC(C)C1 (centres undefined),-1,-15,i,-8,30,13,.,.
CC(C)(C)OC(=O)NCc1ccc(CNC(=O)c2nc[nH]c2C(=O)NCc2ccc(CNC(=O)OC(C)(C)C)cc2)cc1,-1,15,i,2,-11,-3,.,.
CCc1nn(C(C)C(=O)NCCN2CCN(c3cccc(C)c3C)CC2)c(=O)c2cc3occc3n12 (centres undefined),-2,8,i,-13,12,6,.,.
c1cc2c(cc1NC1CCCCCC1)OCO2,-1,2,+,-14,3,10,i,0
C/C(O)=c1/ccc2cccc3nc(C)nc1c23,-4,11,+,1,-9,1,i,8.4*
Cc1cc(C)cc(SCc2noc(C(=O)NCCCN3CCOCC3)c2C(=O)NCCCN2CCOCC2)c1,-10,1,i,6,-1,-2,.,.
[O-][n+]1nc2ccccc2c2ccccc21,-2,13,i,-18,9,12,.,.
O=C(CCNS(=O)(=O)c1ccc(Br)cc1)N1CCN(c2ccccc2O)CC1,-2,6,i,-6,-14,-2,.,.
Cn1c(=O)c2c(nc(SCC(=O)N3c4ccccc4CCc4ccccc43)n2C)n(C)c1=O,-2,7,+,19,15,-12,i,0
Cc1cccc(OCCOC(=O)c2c(-c3ccccc3)noc2C)c1,-5,12,+,3,2,1,i,1
CCN1C(=O)/C(=C\C=C\c2ccccc2[N+](=O)[O-])SC1=S,-10,-7,?,-6,3,11,.,.
Cc1ccc(S(=O)(=O)NCc2ccco2)cc1C(N)=O,-6,-5,+,-5,-6,0,i,0
COCc1cc(C)nc2sc(C(=O)N3CCCCC3)c(N)c12,-1,5,i,-13,1,10,i,0
COC(=O)c1sccc1NC(=O)c1csc(C)c1,-6,10,+,-9,2,5,i,0
CC(=O)c1ccccc1NC(=O)COC(=O)CCC1CCCC1,-5,6,i,-5,-2,4,.,.
O=C1NC(=S)N(C(=O)c2ccc(F)cc2)/C1=C/c1ccccc1,5,18,+,5,18,-5,i,2
CCNC(=O)COC(=O)C1CCN(S(=O)(=O)c2ccc3c(c2)OCCO3)CC1,-2,11,i,-3,-4,7,.,.
COC(=O)c1ccc(NC(=O)C(=O)N2CCN(C(=S)Nc3ccc(OC)cc3)CC2)cc1,2,-12,i,-14,-9,5,.,.
O=C(NCc1ccncc1)[C@@H]1CCCN1C(=O)[C@@H]1CCCN1C(=O)c1ccccc1Cl,.,9,i,.,.,.,.,.
COC(=O)c1ccc(C(=O)OC)c(NC(=O)CSc2n[nH]c(N)n2)c1,-1,5,i,-2,-2,3,.,.
SMILES,M1 ag,SKN-1 block,Myeloid diff MLP,M1 antag,ATG4B inh,M1 PAM,Myeloid diff,GFP autofluor
Cc1ccc2[nH]c(CCN(C)C)c(CN3CCOCC3)c2c1,-8,15,i,16,-3,-9,i,0
CC(=O)OCCCCON1C(=O)c2ccccc2C1=O,-4,-5,.,-3,-3,5,i,0
Cc1cc(C)n(-c2nc3ccccc3nc2N2CCN(C(=O)c3ccc(F)cc3)CC2)n1,-12,7,i,13,5,-3,i,0
C#CCCC/C(=C\C(=O)N(C)[C@H](C(=O)N(C)[C@H](C(=O)N(C)[C@H](C(=O)N(C)[C@H](C(N)=O)C(C)C)C(C)C)C(C)C)C(C)C)OC,-6,-14,i,-6,-7,6,i,0
CC(Sc1nccn1C)C(=O)c1ccc(Br)cc1 (centres undefined),-8,1,i,15,-2,-5,.,.
c1coc(CNC2C3CC4CC(C3)CC2C4)c1 (centres undefined),-10,-8,i,-16,2,15,i,0
C[C@@H]1CN([C@H](C)CO)C(=O)CCCn2cc(nn2)CO[C@H]1CN(C)C(=O)Nc1ccccc1F,-3,-4,i,-9,.,10,.,.
Cc1ccc(S(=O)(=O)N2C[C@H]3C(=O)C[C@@H](c4ccccc4)N(S(=O)(=O)c4ccc(C)cc4)[C@H]3C[C@H]2c2cccc(C)c2)cc1,-2,7,+,-9,.,7,i,0
COc1cccc(C(=O)Nc2ccc(NC(C)=O)cn2)c1,-3,5,i,-2,1,0,i,0
CC1=C(C(=O)O)N2C(=O)C(NC(=O)c3nn(C)c(C)c3Cl)C2SC1 (centres undefined),1,3,i,-5,-5,6,i,0
CC1(C)OC(=O)N(CCc2ccccc2)C1(C)O (centres undefined),-5,33,i,-5,-7,10,i,0
CSc1nnc(N2C(=O)C(O)=C(C(=O)c3ccc(C)o3)C2c2ccc(C)cc2)s1 (centres undefined),-5,-11,+,0,0,7,i,0
CC(=O)NC(c1ccc(F)c(F)c1)c1nc(-c2ccncc2)cs1 (centres undefined),-5,-4,i,0,.,1,.,.
CC1CCc2sc3nc(NCc4ccco4)n4ncnc4c3c2C1 (centres undefined),0,-10,i,-20,9,-2,.,.
COc1cccc2sc(N3CCN(C(=O)c4ccc([N+](=O)[O-])o4)CC3)nc12,-6,2,+,-2,-7,0,i,0
COc1nc(-c2ccccc2)nc(C)c1CC(=O)O,0,5,i,2,7,3,i,0
COc1ccccc1Nc1ncnc2ccccc12,-1,8,i,0,-5,2,i,0

# Screening data deposited in PubChem by several laboratories.
